The source of these data is PubChem BioAssay (NCATS).

Where “and” joins values, the source holds several entries; their conditions need not be identical. Equal entries are not always repeated. Inconclusive results are not listed. Unmarked numbers belong to inactive results. Calls of active or inactive are those of the source. The call rests on the fitted dose curve; in most records, active means well fitted inhibition curve with a large enough effect; inconclusive means small, poorly fitted or top-dose-only effect; inactive means flat fitted curve, though single readings scatter.

Assay [1] concerns TAB165. Put plainly: qHTS profiling for inhibitors of Plasmodium falciparum proliferation (AID 504749). Further: potency means the concentration at half of the fitted maximal effect. To be noted: P. falciparum in erythrocytes, SYBR Green DNA, 72 h; series mostly up to 28.7 µM. The procedure, abridged: (§1)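 P. falciparum-infected erythrocytes (0.3% parasitemia, 2.5% hematocrit final) were exposed to compounds for 72 h at 37 C in 5% CO2, then lysed with SYBR Green buffer overnight at room temperature; parasite DNA fluorescence was normalized to artemisinin and DMSO controls.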

The subject of assay [2] is W2. The assay is described as above. To be noted: P. falciparum in erythrocytes, SYBR Green DNA, 72 h; series mostly up to 28.7 µM. The procedure, abridged: as §1
The test system of assay [3] is HaCat. Description: Cytotoxic Profiling of Annotated Libraries Using Quantitative High-Throughput Screening (AID 1296008). Further: potency means the concentration at half of the fitted maximal effect. On max response: on the % scale 0 is the no-effect control and ±100 the full control effect. To be noted: Five cell lines viability, CellTiter-Glo ATP luminescence, 48-72 h; max response: hits give low values. The procedure, abridged:
(§2)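 Compounds were pin-transferred onto cells and incubated 48 or 72 hr at 37 degree Celsius, 95% humidity. CellTiter-Glo was added, plates sat 10 min at room temperature, then ATP-coupled luminescence was imaged as the viability read-out.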

For assay [4], the system named is NIH3T3. The assay is described as above. The following applies: Five cell lines viability, CellTiter-Glo ATP luminescence, 48-72 h; max response: hits give low values. The procedure, abridged: as §2
For assay [5], the system named is HEK293. The assay is described as above. To be noted: Five cell lines viability, CellTiter-Glo ATP luminescence, 48-72 h; max response: hits give low values. The method in brief: as §2
In assay [6] the test system is KB-3-1. The description is as above. The following applies: Five cell lines viability, CellTiter-Glo ATP luminescence, 48-72 h; max response: hits give low values. The procedure, abridged: as §2
In assay [7] the test system is HACAT. Put plainly: qHTS assay to identify novel small-molecules to repurpose for Merkel cell carcinoma treatment (AID 1296009). To be noted: MCC and control cell lines, CellTiter-Glo viability, 72 h; at 44.8 µM (top of the series) unless noted. The method in brief: (§3)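 Cells exposed to NPC (8-point) and MIPE (11-point) compound dilutions for 72 hr at 37 degree celsius; viability read by CellTiter-Glo luminescence, normalized to no-cell and DMSO in-plate controls.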

The test system of assay [8] is MCC-13. The description is as above. To be noted: MCC and control cell lines, CellTiter-Glo viability, 72 h; series mostly up to 46 µM. The procedure, abridged: as §3
Further: nearly all actives have a fitted effect of over 60% in size.

On to `Nc1nc2c(ncn2COCCO)c(=O)[nH]1`, for which the Potency entry in assay [1] and in assay [2] was “inactive” each time.

In the case of `Cc1ccc(NC(=O)c2cccc(C(C)(C)C#N)c2)cc1Nc1ccc2ncn(C)c(=O)c2c1`, the Potency in assay [3] was 13.2 µM (active); in assay [4], 16.6 µM (active).

As to `CCn1c(-c2nonc2N)nc2c(C#CC(C)(C)O)ncc(OC[C@H]3CCCNC3)c21`, the Potency in assay [5] is 0.0469 µM (active); in assay [6] it was 9.35 µM (active). The compound was called inactive in assay [4] and in assay [7]. Further, the Potency entry in assay [8] was “inactive”.

As for `CCOc1cc(N2CCC(O)CC2)ccc1Nc1ncc2c(n1)N(C)c1ccccc1C(=O)N2C`, the max response in assay [3] was 2.41%.

On to `CC(C)(C)OC(=O)CN(Cc1ccc(Cl)cc1)Cc1ccc([N+](=O)[O-])s1`, for which the outcome in assay [3] and in assay [7] was inactive. Moreover, the values for the max response in assay [6] and in assay [4] were 0.3% and 1.62%, respectively. The Potency result in assay [8] is “inactive”.

For the compound `COc1ccc2nc(S(=O)Cc3ncc(C)c(OC)c3C)[nH]c2c1` (stereo not given), the compound was called inactive in assay [3] and in assay [7]. The max response is -5.29% in assay [6]; -7.21% and -1.13% in assay [4]. The Potency result in assay [8] was “inactive”.

For `N[C@@H]1CONC1=O`, the Potency result in assay [1] and in assay [2] was “inactive” each time.

Regarding `CC(C)C[C@H](NC(=O)[C@@H](O)[C@H](N)Cc1ccccc1)C(=O)O`, the values for the Potency in assay [1] and in assay [2] were 5.01 µM (active) and 1.69 µM (active), respectively. The Potency result in assay [8] is “inactive”.

In the case of `CCOC(=O)N1CCC(=C2c3ccc(Cl)cc3CCc3cccnc32)CC1`, the Potency was 2.51 µM (active) in assay [1]; 8.49 µM (active) in assay [2]; 18.7 µM (active) and 18.8 µM (active) in assay [5]. Also, the max response is -16.9% and -8.21% in assay [3]; -21% and -12% in assay [4]. In assay [6], the outcome was inactive. Also, the Potency entry in assay [8] was “inactive”.

`OCCC#Cc1nc(-c2ccc(F)cc2)c(-c2ccncc2)n1CCCc1ccccc1`: in assay [6], the max response was 6.14%. Moreover, in assay [4], the outcome was inactive. For the same compound, the Potency result in assay [8] was “inactive”.

Consider `Cc1cccc(-c2nn(C(=S)Nc3ccccc3)cc2-c2ccnc3ccccc23)n1`, for which the max response was -21.4% in assay [3] and -23.5% in assay [6]. In assay [8], the Potency entry is “inactive”.

`Cc1oncc1C(=O)Nc1ccc(C(F)(F)F)cc1`: the Potency entry in assay [1] was “inactive”. Moreover, in assay [2], the Potency was 3.22 µM (active).

For the compound `Oc1ccc(C2CNCCc3c2cc(O)c(O)c3Cl)cc1` (stereo not given), the Potency result in assay [1] was “inactive”.

`Nc1nccc(-c2ccc3noc(-c4ccc(Cl)cc4)c3c2)n1`: the values for the max response in assay [6] and in assay [4] were 5.59% and -8.8%, respectively. The Potency result in assay [8] is “inactive”.

Turning to `NC(=O)C1CCCc2c1[nH]c1ccc(Cl)cc21` (stereo not given), the Potency in assay [5] is 5.9 µM (active). Moreover, the max response is -10.7% in assay [3], 2.38% in assay [6] and -12.4% in assay [4]. Moreover, the Potency result in assay [8] is “inactive”.

`CCc1cncnc1N1CCN(Cc2nc3ccc(C(F)(F)F)cc3[nH]2)CC1`: the Potency in assay [5] was 14.8 µM (active) and 13 µM (active). In addition, the Potency entry in assay [8] is “inactive”.

For the compound `CCOC(=O)C1=C[C@@]2(CC)CCCN3CCc4c(n1c1ccccc41)[C@H]32`, the Potency in assay [2] is 4.78 µM (active).

As for `Cc1cccc(-c2[nH]c(C(C)(C)C)nc2-c2ccc3nccnc3c2)n1`, the Potency was 3.72 µM (active) in assay [5] and 14.8 µM (active) in assay [6]. The call in assay [3] and in assay [7] was inactive. Further, the Potency entry in assay [8] was “inactive”.

Take `CCCS(=O)(=O)Nc1ccc(F)c(C(=O)c2c[nH]c3ncc(-c4ccc(Cl)cc4)cc23)c1F`: the max response in assay [5] was -5.51%; in assay [3] it was -13.3%; in assay [6] it was 4.09%. The Potency result in assay [8] is “inactive”.

For `Cc1cc2c(C(C)C)c(O)c(O)c(C=O)c2c(O)c1-c1c(C)cc2c(C(C)C)c(O)c(O)c(C=O)c2c1O`, the figures for the Potency in assay [5] and in assay [6] were 23.5 µM (active) and 9.35 µM (active), respectively. Moreover, in assay [8], the Potency entry was “inactive”.

On to `NC[C@H](O)c1ccc(O)c(O)c1`, for which the Potency entry in assay [1] and in assay [2] was “inactive” each time.

On to `CNC(=O)c1ccc(N2C(=S)N(c3ccc(C#N)c(C(F)(F)F)c3)C(=O)C2(C)C)cc1F`, for which the max response is -4.81% in assay [5], 8.38% in assay [6] and -6.26% in assay [4]. Also, the compound was called inactive in assay [3] and in assay [7]. Also, in assay [8], the Potency result was “inactive”.

In the case of `O=C(Nc1cccnc1)N1CCC(Cc2cccc(Oc3ccc(C(F)(F)F)cn3)c2)CC1`, in assay [5], the Potency is 10.5 µM (active) and 8.2 µM (active). In addition, the max response in assay [3] is -12.8%.

Regarding `O=c1ncn2nc(Sc3ccc(F)cc3F)ccc2c1-c1c(Cl)cccc1Cl`, the Potency in assay [5] is 13.2 µM (active). Further, the max response in assay [3] is -4.37%; in assay [6], -0.339%. For the same compound, in assay [8], the Potency result was “inactive”.

As for `NC(=O)c1ccc(-c2nc(-c3ccc4c(c3)OCCO4)c(-c3ccccn3)[nH]2)cc1`, the figures for the max response in assay [3] and in assay [4] were -0.259% and -6.71%, respectively. In assay [8], the Potency entry was “inactive”.

Consider `Cc1cc(Nc2nc(N[C@@H](C)c3ncc(F)cn3)ncc2Cl)n[nH]1`, for which the Potency is 7.31 µM (active) in assay [5], 6.51 µM (active) in assay [3] and 8.2 µM (active) in assay [4]. Also, the Potency entry in assay [8] is “inactive”.

For the compound `COCCNCCCn1c(C(=O)CF)c(-c2ccc(C)cc2)c2c(N)ncnc21`, the max response in assay [6] is -1.17%. Moreover, the Potency entry in assay [8] was “inactive”.

Turning to `CCn1cc(C(=O)O)c(=O)c2cc(F)c(N3CCNC(C)C3)c(F)c21` (stereo not given), the compound was classed as inactive in assay [7]. Moreover, the Potency result in assay [8] is “inactive”.

`Fc1ccc(Cl)cc1-c1nc(Nc2ccncc2)c2nccnc2n1`: the max response in assay [6] is 2.67%; in assay [4] it was -15.4%. For the same compound, in assay [7], the result was inactive. Further, the Potency result in assay [8] was “inactive”.

As to `Cc1cc(-c2ccc(CC(=O)Nc3ccc(-c4cccnc4)cc3)cc2)ccn1`, the Potency in assay [5] is 9.35 µM (active). For the same compound, the result in assay [3] and in assay [7] was inactive. In addition, the Potency entry in assay [8] was “inactive”.

`c1ccc(-c2nn3c(c2-c2ccnc4cc(OCCN5CCOCC5)ccc24)CCC3)nc1`: the max response in assay [3] was -14.5%; in assay [6], 6.43%. Further, in assay [4], the Potency is 5.26 µM (active). The Potency result in assay [8] is “inactive”.

For `N#Cc1ccc(C(c2ccc(C#N)cc2)n2cncn2)cc1`, the Potency result in assay [1], in assay [2] and in assay [8] was “inactive” throughout. For the same compound, the max response was 2.76% in assay [3]; -0.837% and -6.35% in assay [6]; 2.6% in assay [4].

Turning to `Cc1ccc(N(CC2=NCCN2)c2cccc(O)c2)cc1`, the Potency entry in assay [1], in assay [2] and in assay [8] was “inactive” throughout. In addition, the max response in assay [3] is 1.48%; in assay [6], 5.53% and -7.75%; in assay [4] it was -17.8% and -24.2%. In addition, the result in assay [3] and in assay [7] was inactive.
